Records with an inconclusive call do not appear. Where a call stands in place of a potency, no number is given. The source made the active and inactive calls. Unless noted, calls follow the shape of the dose curve; as a rule, active = well fitted curve in the direction sought with a large enough effect; inconclusive = small, poorly fitted or top-dose-only effect, or another doubt; inactive = no such curve, though single readings can be large; an effect the other way counts as inactive or inconclusive.
Experiments:
[1] = Cell Viability - LYMP2-020 (AID 986);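 also: cells exposed to compound for 24 h at 37 °C; nearly all actives have a fitted effect of over 55% in size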
Method in brief: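 Seed 2500 cells per well and incubate 5 hr at 37 C. Add compounds at a concentration series and incubate 24 hr at 37 C. Add CellTiter-Glo, wait 30 min at RT, read luminescence, and fit a Hill curve for AC50.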

[2] = Cell Viability - LYMP2-022 (AID 987); also: nearly all actives have a fitted effect of over 55% in size
Method in brief: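 Cells were seeded at 2500 per well, rested 5 hr at 37 C, and treated with titrated compounds for 24 hr at 37 C. Cellular ATP was then quantified by luciferase luminescence, and AC50 values were derived from Hill-modelled concentration-response curves.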

[3] = Cell Viability - LYMP2-024 (AID 988); also: nearly all actives have a fitted effect of over 60% in size
Method in brief: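 qHTS cytotoxicity, human lymphoblastoid line, complete medium; 24 h cpd treatment, 37 C; CellTiter-Glo ATP luminescence readout; tetraoctylammonium bromide positive control; AC50 via Hill fit.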

[4] = Cell Viability - LYMP2-026 (AID 989);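 also: cells exposed to compound for 24 h at 37 °C; nearly all actives have a fitted effect of over 50% in size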
Method in brief: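 Cells are seeded at 2500 per well and held 5 hr at 37 C. Compounds are added in concentration series for 24 hr, then CellTiter-Glo reagent is applied and luminescence read.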

[5] = qHTS for differential inhibitors of proliferation of Plasmodium falciparum line W2 (AID 1883); settings: Potency: Plasmodium falciparum W2 proliferation inhibition;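 also: potency is read from the fitted curve at half-maximal effect; parasites grown with compound for 72 h before lysis and staining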
[6] = Validation screen for small molecules that induce genotoxicity in human embryonic kidney (HEK293T) cells expressing luciferase-tagged ELG1 (AID 493106)
Method in brief: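 Cells were dispensed at 2,000 per well, then 23 nL compound or DMSO was pinned in. After 16 hr at 37 °C and 5% CO2, ONE-Glo reagent was added. Luciferase activity was measured following 30 min at room temperature.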

[7] = qHTS assay for small molecule agonists of the antioxidant response element (ARE) signaling pathway (AID 651741; active = well fitted activation curve with a large enough effect in the signal ratio; the % refers to the signal ratio; also: potency is read from the fitted curve at half-maximal effect)
Method in brief: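 Stably integrated ARE-beta-lactamase reporter HepG2 cells; 16 h compound incubation, 37 C; LiveBLAzer FRET substrate 2 h at room temperature; fluorescence intensity.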

[8] = qHTS assay to identify small molecules that stimulate interleukin-8 (IL-8) secretion (AID 651758; active = well fitted activation curve with a large enough effect in the signal ratio; the % refers to the signal ratio)
Method in brief: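 Compounds are added to THP-1 cells (2000 per well) and left 16 hrs at 37 C. A labeled anti-IL-8 antibody pair is then added, and IL-8 secretion is measured by time-resolved FRET after 1-3 hrs at room temperature.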

[9] = qHTS profiling of the MIPE4 collection as inhibitors of Plasmodium falciparum (DD2) proliferation (AID 743345; call rule not given here); settings: P. falciparum Dd2 in erythrocytes, SYBR Green DNA, 72 h; at 28.5 µM (top of the series) unless noted
Method in brief: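 Parasite DNA was quantified by SYBR Green I fluorescence (ex 485, em 535 nm) after overnight lysis in saponin/Triton buffer at room temperature. Cultures at 0.3% parasitemia and 2.5% hematocrit were first exposed to compound for 72 h at 37 C; signals were normalised to artemisinin (0.29 uM) and vehicle wells.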

SMILES	outcome [1]	outcome [2]	outcome [3]	outcome [4]	Potency [5]	outcome [6]	Potency [7]	Potency [8]	parasite growth remaining, % of DMSO control (lower = more inhibition) [9] [%]
Cc1ccccc1O	inactive	inactive	inactive	inactive					
CC(=O)[C@H]1CC[C@H]2[C@@H]3CCC4=CC(=O)CC[C@]4(C)[C@H]3CC[C@]12C					7.94 µM (active)	inactive	37.6 µM (active)	inactive	85

— PubChem BioAssay (NCATS)
